These results are taken from PubChem BioAssay.

Assay [1] is described as follows: small molecules captured by biotinylated probe aFSTL3 – biochemical, small-molecule microarray, fluorescence 635/667, stem cell growth factor project, primary screen (AID 1064).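 Further: measures binding of the biotinylated anti-FSTL3 antibody to printed compounds.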 The following applies: higher = more signal.
The nature of assay [2]: binders from COS7 lysate, DM2A8 probe, primary screen, torsin A project, cell lysate, small-molecule microarray, fluorescence 635/667 (AID 1065). The following applies: higher = more signal, COS7 lysate expressing mutant human TOR1A.
Assay [3] in a line: small molecules captured by biotinylated probe aFGF2 – biochemical, small-molecule microarray, fluorescence 635/667, stem cell growth factor project, primary screen (AID 1067).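 Further: measures binding of biotinylated aFGF2 protein to printed compounds on slides; z-score merges feature fluorescence and signal-to-noise across triplicate slides.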 Conditions: higher = more signal.
Assay [4] in a line: small molecules captured by biotinylated probe aFGF10 – biochemical, small-molecule microarray, fluorescence 635/667, stem cell growth factor project, primary screen (AID 1071).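 Further: score merges 667 nm spot intensity and signal to noise from triplicate slides.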 Conditions: higher = more signal.
Assay [5] concerns the target Neurogenic locus notch homolog protein 2 (Homo sapiens) (UniProt Q04721). Briefly: small molecules binding Notch2 protein – biochemical, small-molecule microarray, 635 nm fluorescence, stem cell growth factors, primary screen (AID 1073). The following applies: higher = more signal.
The target in assay [6] is Pro-neuregulin-1, membrane-bound isoform (Homo sapiens) (UniProt Q02297). Briefly: small molecules binding neuregulin-1 protein – biochemical, small-molecule microarray, fluorescence 635/667, psychiatric disease protein project, primary screen (AID 1075).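 Further: score combines 667 nm spot fluorescence with signal to noise.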 Conditions: NRG1 binding, 635 nm fluorescence, higher = more signal.
Assay [7] relates to Neuregulin-1 EGF-like domain. In words: small molecules binding NRG1 EGF domain – biochemical, small-molecule microarray, 635 nm fluorescence, primary screen (AID 1081).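 Further: binding of the protein to compounds printed on small-molecule microarray slides.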 The following applies: higher = more signal.
The nature of assay [8]: FRG1 expression reporter modulators in myotubes – cell-based, C2C12 myotubes, firefly/Renilla luciferase, luminescence, FRG1 inhibition for FSHD, primary screen (AID 1084). Conditions: FRG1 promoter luciferase, higher = more signal, called active from +8 up or from −8 down.
A short description of assay [9]: small molecules captured by biotinylated probe aFST – biochemical, small-molecule microarray, fluorescence 635/667, stem cell growth factor project, primary screen (AID 1086).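 Further: score merges 667 nm fluorescence with signal-to-noise of each printed compound spot.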 The following applies: higher = more signal.
Assay [10] in a line: binders of probe aHhip on microarray, primary screen, stem cell growth factor project, biochemical, small-molecule microarray, fluorescence 635/667 (AID 1087).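 Further: score merges spot fluorescence at 667nm with spot signal to noise ratio.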 Conditions: higher = more signal.
Assay [11] has as its system PRMT1 (protein arginine N-methyltransferase 1). In words: small molecules binding arginine methyltransferase PRMT1 – biochemical, small-molecule microarray, 635 nm fluorescence, primary screen (AID 1088).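 Further: binding of Prmt1 protein to compounds spotted on small-molecule microarray slides.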 The following applies: higher = more signal.
Assay [12] can be described thus: growth effects on S. cerevisiae YJM789 – YJM789 clinical isolate, OD600, 24 h, basal, primary screen (AID 1089).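 Further: growth of clinical yeast isolate S. cerevisiae YJM 789 seeded 1000 cells per well; test concentration not given here.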 Conditions: higher = more signal, called active from +8 up or from −8 down.
The nature of assay [13]: S. pombe growth modifiers, basal conditions – strain 972, OD600, 24 h, no modulator, primary screen (AID 1090).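 Further: basal condition with compound alone and no growth modifier present; test concentration not given here.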 The following applies: S. pombe 972 growth, higher = more signal, called active from +8 up or from −8 down.
Assay [14] is described as follows: budding yeast growth modifiers under rapamycin – strain BY4716, OD600, 96 h, primary screen (AID 1091). Further: test concentration not given here. The following applies: S. cerevisiae BY4716 + rapamycin, higher = more signal, called active from +8 up or from −8 down.
Assay [15] has as its target Torsin-1A-interacting protein 2 (Homo sapiens) (UniProt Q8NFQ8). Briefly: small molecules binding lysate-expressed LULL1 – cell lysate, human LULL1 lysate, 635/667 nm fluorescence, primary screen (AID 1092).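 Further: probe is lysate of COS7 cells overexpressing human LULL1; score merges per-feature 667 nm fluorescence with signal-to-noise.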 Conditions: small-molecule microarray, hLULL1 lysate binding, 635 nm fluorescence; higher = more signal.
Assay [16] is described as follows: optical density change of DRC41 E. coli – strain DRC41, OD650, 24 h, E. coli filamentation project, primary screen (AID 1093).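 Further: MC1000 strain lacking acrAB efflux and sulA so SOS filamentation is blocked; test concentration not given here.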 Conditions: E. coli DRC41 growth, higher = more signal, called active from +8 up or from −8 down.
A short description of assay [17]: probe aLefty2 binding to arrayed compounds – biochemical, biotinylated probe, 635/667 nm fluorescence, primary screen (AID 1094).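 Further: score merges spot fluorescence near 667 nm with spot signal-to-noise ratio.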 Conditions: small-molecule microarray, higher = more signal.
The test system of assay [18] is Noggin (protein binding on small-molecule microarray). Briefly: small molecules binding Noggin protein – biochemical, 635/667 nm fluorescence, primary screen (AID 1095).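 Further: score merges 667 nm feature fluorescence with signal to noise over triplicate slides.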 Conditions: 635 nm fluorescence, higher = more signal.
In assay [19] the target is Neurogenic locus notch homolog protein 3 (Homo sapiens) (UniProt Q9UM47). Briefly: small molecules binding NOTCH3 protein – biochemical, 635/667 nm fluorescence, primary screen (AID 1096). Conditions: small-molecule microarray, 635 nm fluorescence, higher = more signal.
Assay [20] can be described thus: probe aEGFR binding to arrayed compounds – biochemical, biotinylated probe, 635/667 nm fluorescence, primary screen (AID 1097).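 Further: probe is a biotinylated anti-EGFR antibody binding compounds printed on slides; score combines fluorescence near 667 nm and signal to noise of each spot.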 The following applies: small-molecule microarray, higher = more signal.

Activity calls are given as the source filed them.

Chain of Neurogenic locus notch homolog protein 3 (Homo sapiens) (Q9UM47 whole entry, looked up): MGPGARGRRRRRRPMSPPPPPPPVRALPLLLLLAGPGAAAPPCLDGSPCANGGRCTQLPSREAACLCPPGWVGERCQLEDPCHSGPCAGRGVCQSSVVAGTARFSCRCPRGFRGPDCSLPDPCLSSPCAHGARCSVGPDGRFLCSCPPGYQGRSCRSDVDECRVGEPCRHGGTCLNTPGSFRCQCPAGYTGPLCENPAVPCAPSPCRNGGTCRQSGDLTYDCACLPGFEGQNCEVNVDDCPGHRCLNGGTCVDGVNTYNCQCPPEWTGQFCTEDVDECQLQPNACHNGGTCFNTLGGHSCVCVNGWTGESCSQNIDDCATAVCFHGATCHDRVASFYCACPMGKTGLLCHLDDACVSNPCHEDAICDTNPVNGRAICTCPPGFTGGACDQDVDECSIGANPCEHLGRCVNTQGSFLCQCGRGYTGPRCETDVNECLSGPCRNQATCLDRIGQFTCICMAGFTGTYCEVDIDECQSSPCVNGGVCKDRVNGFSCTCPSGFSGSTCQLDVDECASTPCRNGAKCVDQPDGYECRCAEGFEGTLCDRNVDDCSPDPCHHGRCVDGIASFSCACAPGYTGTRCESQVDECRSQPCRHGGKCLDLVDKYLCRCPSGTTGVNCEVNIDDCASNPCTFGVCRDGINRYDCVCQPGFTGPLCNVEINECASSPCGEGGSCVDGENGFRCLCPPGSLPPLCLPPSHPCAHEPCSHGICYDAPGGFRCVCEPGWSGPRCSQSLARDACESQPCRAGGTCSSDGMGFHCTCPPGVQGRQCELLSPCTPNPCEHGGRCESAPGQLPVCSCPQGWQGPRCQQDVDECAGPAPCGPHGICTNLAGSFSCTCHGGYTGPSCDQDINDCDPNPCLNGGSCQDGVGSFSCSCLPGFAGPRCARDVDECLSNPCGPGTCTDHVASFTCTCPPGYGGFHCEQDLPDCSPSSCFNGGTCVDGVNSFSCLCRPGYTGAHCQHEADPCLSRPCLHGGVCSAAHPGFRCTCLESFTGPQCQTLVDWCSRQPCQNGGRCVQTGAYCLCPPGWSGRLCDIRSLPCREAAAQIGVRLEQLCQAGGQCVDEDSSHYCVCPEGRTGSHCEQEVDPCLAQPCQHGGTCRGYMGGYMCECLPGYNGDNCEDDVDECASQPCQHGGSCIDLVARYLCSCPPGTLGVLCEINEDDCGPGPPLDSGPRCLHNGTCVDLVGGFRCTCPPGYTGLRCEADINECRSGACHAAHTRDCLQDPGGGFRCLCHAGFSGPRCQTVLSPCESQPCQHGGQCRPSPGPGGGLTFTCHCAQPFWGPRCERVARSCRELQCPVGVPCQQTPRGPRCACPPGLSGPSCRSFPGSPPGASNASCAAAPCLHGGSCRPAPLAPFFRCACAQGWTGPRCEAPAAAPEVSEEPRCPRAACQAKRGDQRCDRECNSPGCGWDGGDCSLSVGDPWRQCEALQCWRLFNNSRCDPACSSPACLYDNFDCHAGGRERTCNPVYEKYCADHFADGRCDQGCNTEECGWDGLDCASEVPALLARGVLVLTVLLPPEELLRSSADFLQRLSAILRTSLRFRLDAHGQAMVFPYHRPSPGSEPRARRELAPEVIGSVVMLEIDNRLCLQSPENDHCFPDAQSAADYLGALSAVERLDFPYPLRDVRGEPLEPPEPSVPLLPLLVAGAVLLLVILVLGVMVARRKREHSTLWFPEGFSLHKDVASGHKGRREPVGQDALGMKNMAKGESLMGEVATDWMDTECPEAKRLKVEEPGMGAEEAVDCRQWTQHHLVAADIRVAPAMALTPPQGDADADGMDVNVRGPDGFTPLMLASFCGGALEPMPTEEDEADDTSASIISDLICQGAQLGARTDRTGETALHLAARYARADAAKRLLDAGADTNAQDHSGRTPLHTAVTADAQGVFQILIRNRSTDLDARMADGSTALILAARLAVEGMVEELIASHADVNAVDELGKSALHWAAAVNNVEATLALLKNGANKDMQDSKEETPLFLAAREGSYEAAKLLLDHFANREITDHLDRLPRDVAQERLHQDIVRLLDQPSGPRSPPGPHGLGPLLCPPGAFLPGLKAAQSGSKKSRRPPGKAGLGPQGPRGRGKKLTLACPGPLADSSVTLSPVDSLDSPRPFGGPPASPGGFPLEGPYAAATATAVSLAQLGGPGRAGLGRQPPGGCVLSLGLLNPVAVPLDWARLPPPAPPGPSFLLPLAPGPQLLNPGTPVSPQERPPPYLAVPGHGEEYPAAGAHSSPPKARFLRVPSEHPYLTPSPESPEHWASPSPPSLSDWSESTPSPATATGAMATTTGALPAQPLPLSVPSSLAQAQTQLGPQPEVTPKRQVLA
Chain of Torsin-1A-interacting protein 2 (Homo sapiens) (Q8NFQ8 whole entry, looked up): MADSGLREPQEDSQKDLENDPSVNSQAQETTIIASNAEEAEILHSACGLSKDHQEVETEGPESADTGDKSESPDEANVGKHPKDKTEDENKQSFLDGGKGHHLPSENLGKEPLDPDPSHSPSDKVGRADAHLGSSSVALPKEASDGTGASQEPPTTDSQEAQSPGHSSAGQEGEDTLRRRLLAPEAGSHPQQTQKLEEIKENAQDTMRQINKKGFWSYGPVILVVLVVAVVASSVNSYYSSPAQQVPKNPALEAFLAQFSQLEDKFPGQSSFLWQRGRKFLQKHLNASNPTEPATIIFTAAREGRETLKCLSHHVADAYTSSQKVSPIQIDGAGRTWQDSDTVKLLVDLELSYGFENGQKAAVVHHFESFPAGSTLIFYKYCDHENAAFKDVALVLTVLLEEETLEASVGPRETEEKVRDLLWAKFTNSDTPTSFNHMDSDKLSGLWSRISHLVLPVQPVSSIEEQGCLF
Chain of Pro-neuregulin-1, membrane-bound isoform (Homo sapiens) (Q02297 whole entry, looked up, the tested form may be a part, canonical isoform): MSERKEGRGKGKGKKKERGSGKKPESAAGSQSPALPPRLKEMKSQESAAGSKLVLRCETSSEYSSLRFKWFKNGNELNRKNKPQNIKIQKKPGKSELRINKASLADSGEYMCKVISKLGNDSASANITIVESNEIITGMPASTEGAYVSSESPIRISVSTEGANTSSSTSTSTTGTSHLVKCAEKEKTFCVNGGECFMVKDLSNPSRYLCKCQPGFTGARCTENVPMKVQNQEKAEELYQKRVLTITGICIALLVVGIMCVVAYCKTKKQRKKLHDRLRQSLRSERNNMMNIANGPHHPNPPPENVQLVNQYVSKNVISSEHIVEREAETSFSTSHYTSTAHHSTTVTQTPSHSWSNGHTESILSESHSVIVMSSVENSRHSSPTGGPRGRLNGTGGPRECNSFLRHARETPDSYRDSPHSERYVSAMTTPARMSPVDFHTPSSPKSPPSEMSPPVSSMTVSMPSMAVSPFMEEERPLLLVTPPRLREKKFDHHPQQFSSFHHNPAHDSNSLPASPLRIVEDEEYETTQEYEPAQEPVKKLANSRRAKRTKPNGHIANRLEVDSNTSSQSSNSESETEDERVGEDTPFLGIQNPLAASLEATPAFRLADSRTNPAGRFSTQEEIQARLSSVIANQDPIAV

For the compound `CCOC(=O)C[C@H]1[C@H](OC(=O)c2ccccc2-c2ccccc2)[C@@H](NC(=O)c2ccc3ccccc3n2)c2cc(OCCCO)ccc2N1C(=O)c1ccc2ccccc2n1`, the composite z-score was -0.348 in [1]; 0.749 in [2]; -0.074 in [3]; 0.304 in assay [4]; 0.607 in [5]; 0.189 in assay [6]. Besides, the composite z-score in [7] is 0.0721; in assay [9], 0.189; in assay [10] it was -0.0994; in assay [11], 0.215; in assay [15] it was 0.84; in [17], -0.269. Moreover, the composite z-score in assay [18] is 0.283; in assay [19], 0.598; in [20] it was -0.0512. The z-score in assay [8] is 0.075 (inactive); in assay [12], -0.717 (inactive); in assay [13], -0.653 (inactive); in assay [14] it was -0.299 (inactive); in [16], 0.597 (inactive).

In the case of `CC(C)(C)OC(=O)CC[C@]1(C(=O)O)N=C(c2ccc(OCCCO)cc2)O[C@H]1c1ccccc1CN=[N+]=[N-]`, the composite z-score in [1] was -0.169; in assay [2], -0.246; in assay [3], 0.0911; in assay [4], 0.113; in [5] it was 0.261; in [6], 1. For the same compound, the composite z-score was 1.45 in [7]; 0.794 in [9]; -0.409 in assay [10]; -0.619 in assay [11]; 2 in assay [15]; -0.0991 in [17]. In addition, the results for the composite z-score in assay [18], in assay [19] and in assay [20] were -0.465, 0.168 and -0.103, respectively. In addition, the z-score in assay [8] is 2.04 (inactive); in assay [12] it was 0.832 (inactive); in assay [13], 0.291 (inactive); in [14], -0.683 (inactive); in assay [16], 0.275 (inactive).

In the case of `[N-]=[N+]=NCc1ccccc1C[C@]1(C(=O)NCC(O)CO)N=C(c2ccc(OCCCO)cc2)O[C@H]1c1ccccc1CN=[N+]=[N-]` (stereo not given in full), the composite z-score in [1] amounted to 0.0591; in [2], 0.696; in [3], 0.139; in assay [4] it was 1.14; in assay [5] it was 0.566; in assay [6], 1.34. Besides, the composite z-score was 1.16 in assay [7]; 0.723 in [9]; -0.0618 in assay [10]; 1.56 in assay [11]; 3.6 in [15]; 0.054 in assay [17]. In addition, the composite z-score was -0.0965 in assay [18], 0.624 in assay [19] and 0.306 in [20]. Moreover, the z-score in assay [8] is -0.799 (inactive); in assay [12], -0.331 (inactive); in assay [13] it was 0.735 (inactive); in assay [14], 1.48 (inactive); in assay [16], -0.172 (inactive).

Turning to `O=C(O)[C@H]1C[C@H]2C(=O)N3CCC[C@H]3C(=O)N2[C@H]1c1cccc(OCCO)c1`, the composite z-score in [1] is 0.376; in [2], 0.812; in assay [3], -0.0985; in assay [4], 0.178; in assay [5], -0.237; in assay [6], 0.337. Further, the composite z-score in assay [7] is 1.25; in assay [9] it was -0.0791; in assay [10], 0.176; in assay [11] it was 1.04; in [15] it was 2.55; in assay [17] it was 0.027. Also, the results for the composite z-score in assay [18], in assay [19] and in assay [20] were 0.287, 0.237 and -0.109, respectively. For the same compound, the z-score in assay [8] was 6.19 (inactive); in [12], -0.187 (inactive); in [13], -0.391 (inactive); in assay [14], 0.0709 (inactive); in assay [16] it was 0.849 (inactive).

In the case of `CC1CC/C=C\[C@H]2OC34C=CCN(c5ccc6ccccc6c5)C(=O)[C@H]3N(C(CO)C(C)C)C(=O)[C@@H]4C2C(=O)O1` (stereo not given in full), the composite z-score was -0.729 in assay [1]; -0.0684 in assay [2]; -0.0598 in [3]; -0.0104 in assay [4]; -0.477 in [5]; 1.93 in [6]. Moreover, the composite z-score was 1.43 in assay [7]; -0.25 in [9]; -0.132 in [10]; 0.445 in assay [11]; 1.76 in assay [15]; -0.0313 in [17]. Besides, the composite z-score was -0.0033 in [18], 0.135 in [19] and -0.126 in assay [20]. The z-score in [8] is 0.718 (inactive); in assay [12], -1.03 (inactive); in [13] it was -1.55 (inactive); in [14], -0.797 (inactive); in assay [16], -0.578 (inactive).
